# Measured values published in the supplement of paper PMC11732987, “Enantioselective OTUD7B fragment discovery through chemoproteomics screening and high-throughput optimisation” (Communications Chemistry, 2025).
# A number with no mark means an inactive call.
# Columns and labels:
# Assay in all cases: log2 ratio of Biotin-Ahx-Ub-VS probe labelling (fragment/DMSO); higher = less target engagement (more negative = stronger competition), active = hit call of the paper (q ≤ 0.05, log2 ratio ≤ -1)
# Settings in all cases: compound concentration: 200 uM; treatment time: 3 h
# ALG13 = biological target: T1, ALG13 (UniProt Q9NP73)
# T1 sequence (whole entry): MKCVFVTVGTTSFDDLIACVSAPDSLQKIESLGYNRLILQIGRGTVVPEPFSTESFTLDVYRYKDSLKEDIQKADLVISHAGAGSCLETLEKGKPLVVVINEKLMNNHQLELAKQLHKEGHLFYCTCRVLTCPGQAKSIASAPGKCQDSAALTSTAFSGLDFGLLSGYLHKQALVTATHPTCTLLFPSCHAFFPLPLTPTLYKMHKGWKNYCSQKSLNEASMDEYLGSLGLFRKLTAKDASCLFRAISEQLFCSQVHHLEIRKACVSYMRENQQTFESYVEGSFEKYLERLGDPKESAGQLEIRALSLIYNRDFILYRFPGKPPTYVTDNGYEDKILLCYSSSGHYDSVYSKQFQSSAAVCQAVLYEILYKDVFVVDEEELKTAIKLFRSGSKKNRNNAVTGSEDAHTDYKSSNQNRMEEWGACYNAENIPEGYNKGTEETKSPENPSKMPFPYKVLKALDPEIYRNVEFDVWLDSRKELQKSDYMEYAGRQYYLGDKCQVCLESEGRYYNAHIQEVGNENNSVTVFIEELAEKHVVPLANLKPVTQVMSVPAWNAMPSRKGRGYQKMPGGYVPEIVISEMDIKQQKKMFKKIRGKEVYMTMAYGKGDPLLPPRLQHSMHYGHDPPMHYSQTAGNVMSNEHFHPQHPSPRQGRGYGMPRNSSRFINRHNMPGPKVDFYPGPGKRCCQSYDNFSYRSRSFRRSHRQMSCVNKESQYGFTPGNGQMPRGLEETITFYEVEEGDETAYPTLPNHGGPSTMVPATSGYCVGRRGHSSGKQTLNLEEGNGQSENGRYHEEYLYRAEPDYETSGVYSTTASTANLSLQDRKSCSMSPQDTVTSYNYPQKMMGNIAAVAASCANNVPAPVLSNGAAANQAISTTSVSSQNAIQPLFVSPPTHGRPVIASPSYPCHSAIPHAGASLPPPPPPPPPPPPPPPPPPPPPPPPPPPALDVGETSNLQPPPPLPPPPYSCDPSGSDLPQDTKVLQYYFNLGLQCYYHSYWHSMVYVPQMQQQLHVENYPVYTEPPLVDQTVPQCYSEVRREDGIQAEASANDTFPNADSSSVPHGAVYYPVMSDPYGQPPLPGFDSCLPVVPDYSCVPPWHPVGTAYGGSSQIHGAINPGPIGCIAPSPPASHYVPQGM
# Summary of the method: (§1)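 Labelling with Biotin-Ahx-Ub-VS (0.5 µM final, 1 h) followed a 3 h triplicate treatment of HEK293T lysate (495 µg per sample, Tris/CHAPS/IGEPAL buffer with protease inhibitors) with fragment at 200 µM or vehicle. Labelled DUBs were NeutrAvidin-enriched, digested with LysC and trypsin, and run by diaPASEF LC-MS/MS. The values, average log2 fragment/vehicle ratios by unpaired t-test, come from global-median-normalised Spectronaut label-free quantities. Proteins with ≥2 unique peptides were used.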
# ATXN3 = ATXN3 (UniProt P54252)
# ATXN3, sequence (P54252 whole entry): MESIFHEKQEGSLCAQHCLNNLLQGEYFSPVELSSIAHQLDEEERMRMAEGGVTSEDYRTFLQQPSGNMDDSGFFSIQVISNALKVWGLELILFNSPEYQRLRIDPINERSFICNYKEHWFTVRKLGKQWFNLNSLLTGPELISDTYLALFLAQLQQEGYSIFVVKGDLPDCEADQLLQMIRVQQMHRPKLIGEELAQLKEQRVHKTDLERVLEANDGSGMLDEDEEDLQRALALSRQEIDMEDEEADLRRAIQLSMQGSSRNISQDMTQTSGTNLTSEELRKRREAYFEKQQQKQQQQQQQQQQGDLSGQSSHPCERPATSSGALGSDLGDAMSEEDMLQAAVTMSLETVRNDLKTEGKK
# Summary of the method: as §1
# BAP1 = biological target: T2, BAP1 (UniProt Q92560)
# T2 sequence (whole entry): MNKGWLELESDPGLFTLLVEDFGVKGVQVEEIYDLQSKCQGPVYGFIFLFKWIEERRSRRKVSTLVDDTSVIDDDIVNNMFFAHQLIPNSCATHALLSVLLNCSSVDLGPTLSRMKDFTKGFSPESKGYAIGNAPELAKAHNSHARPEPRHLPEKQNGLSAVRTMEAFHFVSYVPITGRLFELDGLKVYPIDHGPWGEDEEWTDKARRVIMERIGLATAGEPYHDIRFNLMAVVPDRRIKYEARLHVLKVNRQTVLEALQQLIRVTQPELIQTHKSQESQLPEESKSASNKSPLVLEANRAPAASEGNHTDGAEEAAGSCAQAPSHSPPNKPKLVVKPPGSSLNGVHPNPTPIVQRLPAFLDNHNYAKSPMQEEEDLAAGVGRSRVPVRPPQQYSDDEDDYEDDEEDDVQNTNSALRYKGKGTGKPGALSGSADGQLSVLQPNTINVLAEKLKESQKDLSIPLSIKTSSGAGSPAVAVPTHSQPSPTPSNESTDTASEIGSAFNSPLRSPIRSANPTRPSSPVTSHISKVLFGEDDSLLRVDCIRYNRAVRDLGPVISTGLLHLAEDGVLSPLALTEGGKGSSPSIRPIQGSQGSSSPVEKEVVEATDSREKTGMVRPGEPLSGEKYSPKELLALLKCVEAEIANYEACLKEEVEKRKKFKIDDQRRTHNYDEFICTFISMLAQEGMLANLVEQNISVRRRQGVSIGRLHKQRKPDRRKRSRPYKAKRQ
# Summary of the method: as §1
# EIF3F = EIF3F (UniProt O00303)
# EIF3F, sequence (O00303 whole entry): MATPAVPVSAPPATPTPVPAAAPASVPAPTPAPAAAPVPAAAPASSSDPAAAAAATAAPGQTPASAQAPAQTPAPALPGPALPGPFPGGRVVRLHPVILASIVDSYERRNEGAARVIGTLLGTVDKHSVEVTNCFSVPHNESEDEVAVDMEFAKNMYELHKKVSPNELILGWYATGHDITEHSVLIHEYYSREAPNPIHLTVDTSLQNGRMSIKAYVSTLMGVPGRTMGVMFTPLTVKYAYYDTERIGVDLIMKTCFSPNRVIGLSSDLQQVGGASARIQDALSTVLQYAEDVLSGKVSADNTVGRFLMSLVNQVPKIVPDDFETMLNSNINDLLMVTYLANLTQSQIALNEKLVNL
# Summary of the method: as §1
# EIF3H = EIF3H (UniProt O15372)
# EIF3H, sequence (O15372 whole entry): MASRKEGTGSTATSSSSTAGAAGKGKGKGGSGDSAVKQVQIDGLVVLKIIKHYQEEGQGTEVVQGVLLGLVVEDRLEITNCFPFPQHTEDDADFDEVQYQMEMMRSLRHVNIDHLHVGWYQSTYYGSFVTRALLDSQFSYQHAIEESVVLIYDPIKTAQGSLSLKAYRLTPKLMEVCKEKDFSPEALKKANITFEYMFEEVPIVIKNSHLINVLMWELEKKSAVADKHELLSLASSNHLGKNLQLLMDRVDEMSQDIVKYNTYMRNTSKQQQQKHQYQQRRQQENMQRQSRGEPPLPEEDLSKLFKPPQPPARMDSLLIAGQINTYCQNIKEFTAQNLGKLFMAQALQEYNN
# Summary of the method: as §1
# FAM105A = biological target: T3, FAM105A (UniProt Q9NUU6)
# T3 sequence (whole entry): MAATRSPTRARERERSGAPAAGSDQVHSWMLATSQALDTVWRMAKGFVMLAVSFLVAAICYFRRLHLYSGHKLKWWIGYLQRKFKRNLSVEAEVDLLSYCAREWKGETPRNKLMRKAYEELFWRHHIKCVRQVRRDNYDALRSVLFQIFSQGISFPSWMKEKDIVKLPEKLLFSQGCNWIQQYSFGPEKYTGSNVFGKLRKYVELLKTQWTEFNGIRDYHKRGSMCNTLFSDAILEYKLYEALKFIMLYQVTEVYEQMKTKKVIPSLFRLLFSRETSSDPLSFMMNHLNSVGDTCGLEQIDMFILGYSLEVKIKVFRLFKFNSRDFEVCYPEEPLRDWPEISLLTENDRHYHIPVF
# Summary of the method: as §1
# OTUB1 = OTUB1 (UniProt Q96FW1)
# OTUB1, sequence (Q96FW1 whole entry): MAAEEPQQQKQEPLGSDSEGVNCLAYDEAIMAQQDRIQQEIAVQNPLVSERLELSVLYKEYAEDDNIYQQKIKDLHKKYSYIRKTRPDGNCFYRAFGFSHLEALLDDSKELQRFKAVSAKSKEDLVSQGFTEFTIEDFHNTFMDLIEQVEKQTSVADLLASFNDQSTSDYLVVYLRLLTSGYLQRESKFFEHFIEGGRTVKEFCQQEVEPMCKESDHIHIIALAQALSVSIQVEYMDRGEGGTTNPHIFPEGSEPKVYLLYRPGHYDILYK
# Summary of the method: as §1
# OTUD4 = biological target: T4, OTUD4 (UniProt Q01804)
# T4 sequence (whole entry): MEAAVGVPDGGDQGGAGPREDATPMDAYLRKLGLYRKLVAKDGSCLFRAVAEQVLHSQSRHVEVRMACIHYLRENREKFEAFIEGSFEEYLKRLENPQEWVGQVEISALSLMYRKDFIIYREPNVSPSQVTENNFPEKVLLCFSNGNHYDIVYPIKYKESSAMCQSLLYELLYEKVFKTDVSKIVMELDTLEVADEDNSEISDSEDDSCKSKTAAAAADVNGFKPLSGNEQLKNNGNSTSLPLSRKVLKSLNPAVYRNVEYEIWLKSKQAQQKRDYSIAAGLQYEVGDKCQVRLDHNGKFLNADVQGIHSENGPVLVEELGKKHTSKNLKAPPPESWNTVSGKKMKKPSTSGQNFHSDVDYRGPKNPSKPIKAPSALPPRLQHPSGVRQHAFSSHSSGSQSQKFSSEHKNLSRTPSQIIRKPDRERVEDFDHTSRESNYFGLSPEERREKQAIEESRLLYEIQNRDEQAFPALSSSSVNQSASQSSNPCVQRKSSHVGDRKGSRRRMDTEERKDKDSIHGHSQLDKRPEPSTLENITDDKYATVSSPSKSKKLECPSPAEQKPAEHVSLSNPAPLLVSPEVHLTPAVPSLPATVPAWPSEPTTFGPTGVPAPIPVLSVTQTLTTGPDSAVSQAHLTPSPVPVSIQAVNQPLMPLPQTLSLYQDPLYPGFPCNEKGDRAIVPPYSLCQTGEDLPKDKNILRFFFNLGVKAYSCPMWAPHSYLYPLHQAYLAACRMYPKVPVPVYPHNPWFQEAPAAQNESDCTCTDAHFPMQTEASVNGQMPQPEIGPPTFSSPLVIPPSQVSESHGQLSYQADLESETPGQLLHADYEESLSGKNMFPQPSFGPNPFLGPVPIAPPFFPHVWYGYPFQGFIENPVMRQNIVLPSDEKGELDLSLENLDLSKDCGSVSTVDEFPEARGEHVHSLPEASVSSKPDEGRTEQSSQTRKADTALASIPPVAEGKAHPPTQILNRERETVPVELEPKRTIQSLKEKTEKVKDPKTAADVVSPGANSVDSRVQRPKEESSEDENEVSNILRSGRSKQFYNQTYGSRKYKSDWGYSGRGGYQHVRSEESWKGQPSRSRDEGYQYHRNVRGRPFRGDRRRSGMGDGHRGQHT
# Summary of the method: as §1
# OTUD5 = biological target: T5, OTUD5 (UniProt Q96G74)
# T5 sequence (whole entry): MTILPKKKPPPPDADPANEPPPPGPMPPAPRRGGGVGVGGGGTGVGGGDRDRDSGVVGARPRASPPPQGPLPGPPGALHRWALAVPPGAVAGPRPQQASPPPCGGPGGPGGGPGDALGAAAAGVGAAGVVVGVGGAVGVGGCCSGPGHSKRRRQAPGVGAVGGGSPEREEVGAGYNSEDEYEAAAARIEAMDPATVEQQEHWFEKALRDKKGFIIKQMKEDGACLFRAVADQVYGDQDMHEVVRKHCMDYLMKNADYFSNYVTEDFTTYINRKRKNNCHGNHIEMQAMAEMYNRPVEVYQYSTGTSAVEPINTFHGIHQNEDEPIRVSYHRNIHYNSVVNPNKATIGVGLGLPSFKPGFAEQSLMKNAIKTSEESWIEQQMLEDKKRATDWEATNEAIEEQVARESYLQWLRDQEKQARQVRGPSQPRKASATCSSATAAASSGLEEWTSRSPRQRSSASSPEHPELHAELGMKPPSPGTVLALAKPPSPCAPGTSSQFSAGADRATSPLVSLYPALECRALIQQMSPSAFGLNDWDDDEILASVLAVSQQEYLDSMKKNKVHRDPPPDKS
# Summary of the method: as §1
smiles,measurement,setting,value
CCC1c2ccsc2CCN1C(=O)CCl (centres undefined),log2 ratio of Biotin-Ahx-Ub-VS probe labelling,ALG13,0.127
same,log2 ratio of Biotin-Ahx-Ub-VS probe labelling,ATXN3,-0.424
same,log2 ratio of Biotin-Ahx-Ub-VS probe labelling,BAP1,-0.48
same,log2 ratio of Biotin-Ahx-Ub-VS probe labelling,EIF3F,-0.262
same,log2 ratio of Biotin-Ahx-Ub-VS probe labelling,EIF3H,0.089
same,log2 ratio of Biotin-Ahx-Ub-VS probe labelling,FAM105A,0.09
same,log2 ratio of Biotin-Ahx-Ub-VS probe labelling,OTUB1,0.0848
same,log2 ratio of Biotin-Ahx-Ub-VS probe labelling,OTUD4,-0.658
same,log2 ratio of Biotin-Ahx-Ub-VS probe labelling,OTUD5,-1.15 (active)
